Measurements published in the supplement of paper PMC6555819.

Columns and labels:
Assay in all cases: PBM binding z-score (relative to random genomic background probes); higher = stronger binding; sequences stand for … in GC…GCGATTGACAGCGTAGAATGAAGG
[1] = tested on: FXR:RXRa (NR concentration 270 nM, RXRa partner concentration 90 nM)
Method in brief: (§1)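 Custom Agilent 4×180K protein-binding microarrays carried double-stranded probes, each with a 34-nt variable region. These regions held direct-repeat seeds, single-nucleotide variants, half-site ablations and random human genomic background sequences. Ligand-free nuclear receptor dimers were incubated on the arrays for 1 h, antibodies against each partner (one per run) detected binding, and scanned fluorescence was regression-normalized. Binding z-scores take the random background probes as reference.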

[2] = tested on: LXRa:RXRa (NR concentration 270 nM, RXRa partner concentration 90 nM)
Method in brief: as §1

[3] = tested on: LXRa homodimer (NR concentration 270 nM)
Method in brief: as §1

[4] = tested on: LXRb:RXRa (NR concentration 270 nM, RXRa partner concentration 90 nM)
Method in brief: as §1

[5] = tested on: LXRb homodimer (NR concentration 270 nM)
Method in brief: as §1

[6] = tested on: PPARa:RXRa (NR concentration 270 nM, RXRa partner concentration 90 nM)
Method in brief: as §1

[7] = tested on: PPARg:RXRa (NR concentration 180 nM, RXRa partner concentration 90 nM)
Method in brief: as §1

[8] = tested on: PPARg:RXRa 270nM:90nM, anti-RXR (NR concentration 270 nM, RXRa partner concentration 90 nM)
Method in brief: as §1

[9] = tested on: PPARg:RXRa 30nM:10nM, anti-RXR (NR concentration 30 nM, RXRa partner concentration 10 nM)
Method in brief: as §1

[10] = tested on: PPARg:RXRa 90nM:30nM, anti-RXR (NR concentration 90 nM, RXRa partner concentration 30 nM)
Method in brief: as §1

Sequence | PBM binding z-score [1] | PBM binding z-score [2] | PBM binding z-score [3] | PBM binding z-score [4] | PBM binding z-score [5] | PBM binding z-score [6] | PBM binding z-score [7] | PBM binding z-score [8] | PBM binding z-score [9] | PBM binding z-score [10]
GCACCAAGGTGAATAGGTCGTTGATGAGTAGGCG | 0.712 | 0.592 | -0.472 | 0.429 | -0.835 | 2.37 | 1.17 | 1.62 | 0.404 | 0.742
CTCGAAAGGTCGGTTGAGGTGATTATACGGATAA | 2.6 | 1.84 | -0.0507 | 1.68 | -0.13 | 2.79 | 0.571 | 1.14 | 0.341 | 0.688
AGTCAAAGTTCATGACGAGGTAACGTAAAGCACG | 6.67 | 6.13 | 2.96 | 3.45 | 0.691 | 5.01 | 6.45 | 6.59 | 3.58 | 5.63
CCTTACGGGGCAAGGTTATAGCACGGGTGGTACG | 0.333 | 0.325 | -0.577 | 0.153 | -0.736 | 1.33 | 0.791 | 0.819 | -0.199 | 0.442
CGAACTAGGTCATTGGCAGGACAGTGAATAGTAA | 4.29 | 2.62 | 0.219 | 1.66 | -0.306 | 4.73 | 7.68 | 6.26 | 3.37 | 5.72
CCAGACAGGTGAGAAGGTAAGTCAGCCTCGATTA | 0.146 | 0.152 | -0.318 | 0.215 | -0.265 | 0.66 | 0.255 | 0.254 | -0.405 | -0.0734
TCTTGTAGATCAATAGAGCTTAAGAAAGTGCGCT | -0.769 | -0.425 | -0.995 | -0.356 | -0.706 | 0.188 | -0.467 | 0.973 | 2.31 | 1.85
ATATGTAGGTTAAGGGTCACTCAGGTTGGTTCGC | 4.78 | 4.46 | 1.96 | 4.27 | 1.2 | 6.85 | 11.8 | 10.2 | 10.8 | 11.2
GCTAGTTGGTCAGTAAAAGGTCCCACACCGGTCG | -0.338 | -0.272 | -0.431 | -0.485 | -0.39 | -0.0763 | -0.0473 | 0.383 | -0.539 | -0.225
CGTCCAAGGTTATAGGAGGTCAGTGAAGACAGAT | 3.51 | 7.81 | 5.37 | 6.47 | 0.402 | 3.39 | 1.35 | 1.77 | 0.207 | 0.943
TCTATTAGTCGAAGGGCAACCGACGAGTCCGTTT | 0.678 | 0.643 | 0.0615 | 0.638 | 0.475 | 0.751 | 0.274 | 2.2 | 3.57 | 2.77
CAAACTAGGCCACCGGAAGGTCAAAGTCCGCATG | 2.96 | 3.08 | 3.39 | 3.15 | 0.364 | 4.46 | 5.26 | 5.14 | 1.86 | 4.33
CGTCCAAGGTCAATGCTAGGTCAGTGAGAGCATT | 6.44 | 5.68 | 2.93 | 4.16 | 0.966 | 5.13 | 4.1 | 4.72 | 2.14 | 3.48
ATCGAAAGATCGACGAGGTGAGTATACACCGTTT | -0.0851 | -0.16 | -0.368 | -0.346 | -0.329 | 0.0246 | 0.902 | -0.253 | 0.289 | 0.00942
GCTGGGAGGACAAGGTCAGAGCTTTGTCCGTAGA | 1.59 | 1.84 | -0.27 | 1.45 | -0.657 | 2.47 | 0.399 | 1.28 | -0.497 | 0.699
AGAACGAGCGCACGCTGAGTTGATAGCAGAGTAG | -0.57 | -0.901 | -0.709 | -1.02 | -1.26 | -1.16 | 0.302 | -0.706 | -0.622 | -0.45
CCGACTGGGGCATAAGGTTCCCATAAGCCAGCCC | -0.429 | -0.436 | -0.915 | -0.62 | -1.28 | 0.156 | 0.836 | 1.45 | -0.116 | 1.19
TCTTGTAGATCAGCAGATTAAGAAAGCTGGCCAA | -0.0778 | -0.0855 | -0.478 | -0.134 | -0.494 | 0.385 | -0.628 | 0.95 | 2.75 | 1.92
TCTTGTAGATTAACAGGAGGTTAAGAAAGATCGA | 0.498 | 1.41 | 0.483 | 0.95 | -0.0109 | 1.06 | 0.145 | 1.41 | 2.67 | 1.89
TCGAGTAGGTTACCGATGGGGCATTCAGCTTTCT | 0.211 | 0.803 | -0.358 | 0.678 | -0.864 | 1.29 | 0.217 | 1.3 | 1.26 | 1.3
TGATATAGGTAAACAGGTGAAAGTCCGTAAGTTA | 0.277 | 0.353 | 0.0822 | 0.388 | 0.0217 | 2.37 | 3.95 | 3.81 | 1.65 | 3.09
TCTTATAGATCAAAGGTTAAGAAAGCCGAAGCCT | 2.06 | 2.39 | 0.368 | 2.31 | -0.12 | 4.55 | 7.79 | 7.92 | 7.61 | 9.15
AGAAAGAGGTTATACGTAGATCAGGGAAGAAAGT | 3.01 | 2.51 | 0.203 | 2.19 | 0.538 | 3.37 | 1.84 | 1.7 | 0.807 | 1.23
CCGACTGGGGGAAAGGTTACCATACTCAGTACGA | 1.81 | 2.38 | 0.42 | 3.4 | 3.72 | 5.42 | 9.9 | 9.24 | 8.87 | 9.88
